Assay [1] can be described thus: Viability qHTS for spleen associated tyrosine kinase inhibitor (SYKi) naive MV4-11 cells (AID 1963823). Note: nearly all actives have a fitted effect of over 40% in size. Note: potency is the fitted concentration of half-maximal effect. In a few lines:
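In this viability screen, compounds acted on SYK inhibitor naive MV4-11 cells for three days (72 hr, 37 C). Remaining viable cells were measured by CellTiter-Glo luminescence following a 10 min room-temperature development.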
On the technique in general: In qHTS, concentration-response curves come from the screen itself.

Assay [2] can be described thus: Viability qHTS for spleen associated tyrosine kinase inhibitor (SYKi) drug resistant MV4-11 cells (AID 1963824). Note: nearly all actives have a fitted effect of over 35% in size. Note: potency is the fitted concentration of half-maximal effect. Summed up: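 SYK inhibitor-resistant MV4-11 AML cells, 500 per well, added to predispensed compounds and incubated 72 hr at 37 C, 5% CO2. Viability measured by CellTiter-Glo luminescence after 10 min at room temperature.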
Assay [3] is described as follows: Quantitative highthroughput screen to assess conditional lethalithy of SEM cells grown in RPMI1640 with unreated serum (RPMI+s) (AID 1963883). Note: potency is the fitted concentration of half-maximal effect; nearly all actives have a fitted effect of over 35% in size. In a few lines:
(§1)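 Each medium arm—HPLM with 10% dialyzed FBS, or RPMI1640 with 5 mM glucose and 10% untreated or dialyzed FBS—was screened against an 11-point, 3-fold compound titration for 48 h at 37 °C, with CellTiter-Glo luminescence as endpoint.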

The nature of assay [4]: Cellular viability qHTS for adrenocortical cancer (ACC) cell line SW-13 (AID 1963989).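 For activity (max response): cells grown in serum-free medium with ITS supplement; % is set by controls: 0 for no effect and ±100 for the full control effect.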 Note: nearly all actives have a fitted effect of over 65% in size. Note: potency is the fitted concentration of half-maximal effect. Particulars: SW-13 ACC cells viability, CellTiter-Glo, 48 h; activity (max response): hits give low values. Summed up: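 Luminescent ATP read-out (CellTiter-Glo, 20 min at room temperature) measured metabolically competent SW-13 cells after 48 h compound treatment. Final concentrations spanned up to 46 uM; bortezomib served as positive control.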

A short description of assay [5]: Cellular viability qHTS for adrenocortical cancer (ACC) cell line NCI-H295R (AID 1963990). Note: nearly all actives have a fitted effect of over 60% in size. Note: potency is the fitted concentration of half-maximal effect. In a few lines: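 IC50 and maximal efficacy derive from four-parameter logistic modelling of titration curves, with reads scaled between DMSO-only wells (0%) and doxorubicin hydrochloride (100% inhibition). Compounds spanned up to 46 uM over 48 h.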
The nature of assay [6]: Quantitative highthroughput screen to assess conditional lethalithy of NOMO1 cells grown in RPMI1640 with dialyzed fetal bovine serum (RPMI+ds) (AID 1963877).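 Note: series mostly up to about 46 µM; 100% = DMSO control wells and 0% = empty wells; nearly all actives have a fitted effect of over 30% in size.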 Summed up: as §1
The nature of assay [7]: Quantitative highthroughput screen to assess conditional lethalithy of NOMO1 cells grown in Human Plasma-Like Medium with dialyzed fetal bovine serum (HPLM+ds) (AID 1963878).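 For Viability: 100% = DMSO wells and 0% = empty wells on each plate.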 Note: nearly all actives have a fitted effect of over 35% in size. Note: potency is the fitted concentration of half-maximal effect. Summed up:
as §1

Assay [8] can be described thus: Quantitative highthroughput screen to assess conditional lethalithy of P12 Ichikawa cells grown in RPMI1640 with dialyzed fetal bovine serum (RPMI+ds) (AID 1963880).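 For Viability: 100% = DMSO wells and 0% = empty wells on each plate.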 Note: nearly all actives have a fitted effect of over 35% in size. Note: potency is the fitted concentration of half-maximal effect. Particulars: Potency: P12-Ichikawa viability. In a few lines:
as §1

Assay [9] in a line: Quantitative highthroughput screen to assess conditional lethalithy of P12 Ichikawa cells grown in RPMI1640 with untreated serum (RPMI+s) (AID 1963881).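 For Viability: series mostly up to about 46 µM; 100% = DMSO wells and 0% = empty wells without cells.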 Note: nearly all actives have a fitted effect of over 35% in size. Note: potency is the fitted concentration of half-maximal effect. The following applies: Potency: viability. In a few lines: as §1
Assay [10] is described as follows: Quantitative highthroughput screen to assess conditional lethalithy of SEM cells grown in RPMI1640 with dialyzed fetal bovine serum (RPMI+ds) (AID 1963884).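 For Viability: series mostly up to about 46 µM; 100% = DMSO control wells and 0% = empty wells without cells.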 Note: nearly all actives have a fitted effect of over 35% in size. Note: potency is the fitted concentration of half-maximal effect. Summed up:
as §1

The nature of assay [11]: Quantitative highthroughput screen to assess conditional lethalithy of P12 Ichikawa cells grown in Human Plasma-Like Medium with dialyzed fetal bovine serum (HPLM+ds) (AID 1963879). The following applies: Potency: viability. In a few lines: as §1
The nature of assay [12]: Quantitative highthroughput screen to assess conditional lethalithy of SEM cells grown in Human Plasma-Like Medium with dialyzed fetal bovine serum (HPLM+ds) (AID 1963882). For Viability: series mostly up to about 46 µM. Note: nearly all actives have a fitted effect of over 35% in size. Note: potency is the fitted concentration of half-maximal effect. Summed up: as §1

Values joined by “and” are separate entries in the source; they are usually repeats but may differ in a detail not shown here. Identical values can stand only once. Results filed as inconclusive are left out. A number with no mark means an inactive call. Active and inactive are the calls of the source. Calls come from the whole dose curve; as a rule, active = well fitted curve in the direction sought with a large enough effect; inconclusive = small, poorly fitted or top-dose-only effect, or another doubt; inactive = no such curve, though single readings can be large; an effect the other way counts as inactive or inconclusive.

On to `C[C@]12CC[C@H](O[C@@H]3O[C@H](CO)[C@@H](O)[C@H](O)[C@H]3O[C@@H]3O[C@H](CO)[C@@H](O)[C@H](O)[C@H]3O)CC1=CC[C@@H]1[C@@H]2CC[C@]2(C)[C@@H](C3=CC(=O)OC3)CC[C@]12O`, for which the figures for the Potency in [1] and in [2] were 6.11 µM (active) and 4.32 µM (active), respectively.
On the same counts, the results for `NC(=O)c1ncn2c1CN=C(c1ccccc1Br)c1cc(F)ccc1-2` are 20.6 µM (active) and “inactive”.
On to `C[C@@]1(CO)[C@H](O)CC[C@@]2(C)[C@H]1CC[C@H]1C[C@@H]3C[C@@]12CC[C@]3(O)CO`, for which the Potency in assay [1] and in [2] was 1.01 µM (active) each time.
In the case of `O=C(O)CCCc1ccc(N(CCCl)CCCl)cc1`, the Potency result in [1], in assay [2] and in [5] was “inactive” throughout. The Potency in assay [3] was 23.5 µM (active). The activity (max response) in [4] was 1.67% and -8.76%.
As for `O=P1(NCCCl)OCCCN1CCCl` (stereo not given), the Potency entry in [1], in assay [2], in assay [6] and in assay [5] was “inactive” in each case. For the same compound, in [4], the activity (max response) is 17.4% and 1.23%.
For the compound `CCCN1CCO[C@@H]2c3cc(O)ccc3OC[C@H]21`, the Potency result in assay [1] and in assay [2] was “inactive” in each case. Also, in [4], the activity (max response) was 7.73%.
`Fc1ccc(C(OCCN2CCN(CCCc3ccccc3)CC2)c2ccc(F)cc2)cc1`: the Potency in [1] is 5.96 µM (active) and 6.61 µM (active); in assay [2], 6.68 µM (active) and 6.61 µM (active); in assay [7], 20.9 µM (active); in [4], 5.8 µM (active) and 14.1 µM (active); in assay [5], 4.61 µM (active) and 11.2 µM (active).
For the compound `COC(=O)[C@@H](N)CCCN=C(N)N[N+](=O)[O-]`, the Potency result in [1], in assay [2], in assay [7], in assay [8], in assay [9] and in [10] was “inactive” in each case. Besides, in [5], the Potency result was “inactive”. For the same compound, the activity (max response) in [4] is 6.1%.
Regarding `CCc1c(C(=O)C(N)=O)c2c(OCC(=O)O)cccc2n1Cc1ccccc1`, the Potency result in assay [1], in [2], in assay [11], in [8], in assay [10] and in assay [5] was “inactive” throughout. Also, in [4], the activity (max response) is -1.25%.
On to `CC[C@@]1(O)C(=O)OCc2c1cc1n(c2=O)Cc2cc3ccccc3nc2-1`, for which the Potency is 0.0235 µM (active) in assay [1]; 0.0235 µM (active) in assay [2]; 0.0662 µM (active) in assay [7]; 0.0209 µM (active) in [8]; 0.0235 µM (active) in assay [9]; 0.0469 µM (active) in [12]. Further, the results for the Potency in assay [3], in assay [10] and in assay [4] were 0.0235 µM (active), 0.0264 µM (active) and 126 nM (active), respectively.
Regarding `COc1ccc(N(C(=O)Oc2c(C)cccc2C)c2ccnc(Nc3ccc(N4CCN(C)CC4)cc3)n2)c(OC)c1`, the Potency was 1.48 µM (active) in assay [1]; 1.16 µM (active) and 2.35 µM (active) in assay [2]; 8910 nM (active) in [4]; 12.6 µM (active) in [5]. Also, the Potency entry in [6] and in assay [11] was “inactive” each time.
Take `CN1C(=O)CCS(=O)(=O)C1c1ccc(Cl)cc1` (stereo not given): the Potency entry in assay [1], in assay [2], in assay [8], in assay [12] and in assay [10] was “inactive” each time. In assay [4], the activity (max response) was 1.09% and -1.33%.

(Values after PubChem BioAssay (NCATS).)
